Test results as given in the supplement of paper PMC11732987, “Enantioselective OTUD7B fragment discovery through chemoproteomics screening and high-throughput optimisation” (Communications Chemistry, 2025).

Assays:
Experiment in all cases: log2 ratio of Biotin-Ahx-Ub-VS probe labelling (fragment/DMSO); higher = less target engagement (more negative = stronger competition), active = hit call of the paper (q ≤ 0.05, log2 ratio ≤ -1)
Details in all cases: compound concentration: 200 uM; treatment time: 3 h
[1] = target: T1, USP19 (UniProt O94966)
T1 sequence (whole entry): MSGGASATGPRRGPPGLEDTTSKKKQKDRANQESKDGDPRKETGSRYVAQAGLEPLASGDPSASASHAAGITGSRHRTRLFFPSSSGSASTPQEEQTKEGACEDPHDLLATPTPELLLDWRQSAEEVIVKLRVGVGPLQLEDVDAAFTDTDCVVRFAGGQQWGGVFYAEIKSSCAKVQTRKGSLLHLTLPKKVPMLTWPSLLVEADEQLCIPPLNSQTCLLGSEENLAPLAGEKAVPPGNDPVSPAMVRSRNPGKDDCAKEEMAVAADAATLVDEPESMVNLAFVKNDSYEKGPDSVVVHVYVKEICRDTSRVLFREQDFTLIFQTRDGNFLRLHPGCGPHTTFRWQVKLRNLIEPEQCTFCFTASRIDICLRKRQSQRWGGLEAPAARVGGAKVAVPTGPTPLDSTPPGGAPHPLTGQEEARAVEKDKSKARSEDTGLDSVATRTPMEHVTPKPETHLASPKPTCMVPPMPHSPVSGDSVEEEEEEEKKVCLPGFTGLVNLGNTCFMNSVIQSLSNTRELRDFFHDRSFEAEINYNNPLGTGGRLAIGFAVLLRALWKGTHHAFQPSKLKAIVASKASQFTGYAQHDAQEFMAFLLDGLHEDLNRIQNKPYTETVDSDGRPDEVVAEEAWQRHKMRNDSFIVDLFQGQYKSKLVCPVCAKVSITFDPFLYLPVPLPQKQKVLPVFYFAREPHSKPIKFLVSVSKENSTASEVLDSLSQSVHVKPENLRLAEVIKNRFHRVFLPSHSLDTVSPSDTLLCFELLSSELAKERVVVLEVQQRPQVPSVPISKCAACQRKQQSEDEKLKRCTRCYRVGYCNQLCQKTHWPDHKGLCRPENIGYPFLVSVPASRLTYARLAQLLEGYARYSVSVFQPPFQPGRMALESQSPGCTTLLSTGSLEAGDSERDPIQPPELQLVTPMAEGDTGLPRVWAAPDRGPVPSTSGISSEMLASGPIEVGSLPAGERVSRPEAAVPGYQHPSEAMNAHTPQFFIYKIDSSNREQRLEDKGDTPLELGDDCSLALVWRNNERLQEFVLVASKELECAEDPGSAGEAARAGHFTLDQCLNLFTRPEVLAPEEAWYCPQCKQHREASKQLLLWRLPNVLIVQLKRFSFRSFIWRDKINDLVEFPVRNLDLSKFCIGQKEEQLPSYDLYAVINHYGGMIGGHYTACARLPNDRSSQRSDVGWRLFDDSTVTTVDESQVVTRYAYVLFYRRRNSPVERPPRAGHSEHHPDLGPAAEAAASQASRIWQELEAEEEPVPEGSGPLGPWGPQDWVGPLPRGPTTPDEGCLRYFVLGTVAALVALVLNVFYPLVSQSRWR
How it was run: (§1)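 The table lists average log2 ratios of fragment over vehicle, from an unpaired t-test on global-median-normalised Spectronaut label-free quantities. Proteins with ≥2 unique peptides were used. Samples were HEK293T lysate (495 µg) treated in triplicate with fragment at 200 µM or vehicle for 3 h, then with Biotin-Ahx-Ub-VS (0.5 µM final) for 1 h, with labelled DUBs NeutrAvidin-enriched and run by diaPASEF LC-MS/MS.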

[2] = target: T2, USP22 (UniProt Q9UPT9)
T2 sequence (whole entry): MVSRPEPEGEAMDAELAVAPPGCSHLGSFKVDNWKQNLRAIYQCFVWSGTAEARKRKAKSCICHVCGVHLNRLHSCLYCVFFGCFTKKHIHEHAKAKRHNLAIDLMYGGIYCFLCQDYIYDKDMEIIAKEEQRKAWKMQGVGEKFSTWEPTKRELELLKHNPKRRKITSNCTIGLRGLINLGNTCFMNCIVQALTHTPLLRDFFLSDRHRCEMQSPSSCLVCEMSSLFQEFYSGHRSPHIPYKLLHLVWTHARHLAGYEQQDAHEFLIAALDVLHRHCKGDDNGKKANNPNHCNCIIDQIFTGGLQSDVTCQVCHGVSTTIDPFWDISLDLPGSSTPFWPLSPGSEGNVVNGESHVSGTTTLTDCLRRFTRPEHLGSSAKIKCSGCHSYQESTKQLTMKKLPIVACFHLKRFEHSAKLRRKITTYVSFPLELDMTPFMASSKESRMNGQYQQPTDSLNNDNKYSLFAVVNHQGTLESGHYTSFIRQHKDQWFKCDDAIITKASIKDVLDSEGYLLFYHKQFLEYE
How it was run: as §1

[3] = target: USP24 (UniProt Q9UPU5)
How it was run: as §1

[4] = target: T3, USP25 (UniProt Q9UHP3)
T3 sequence (whole entry): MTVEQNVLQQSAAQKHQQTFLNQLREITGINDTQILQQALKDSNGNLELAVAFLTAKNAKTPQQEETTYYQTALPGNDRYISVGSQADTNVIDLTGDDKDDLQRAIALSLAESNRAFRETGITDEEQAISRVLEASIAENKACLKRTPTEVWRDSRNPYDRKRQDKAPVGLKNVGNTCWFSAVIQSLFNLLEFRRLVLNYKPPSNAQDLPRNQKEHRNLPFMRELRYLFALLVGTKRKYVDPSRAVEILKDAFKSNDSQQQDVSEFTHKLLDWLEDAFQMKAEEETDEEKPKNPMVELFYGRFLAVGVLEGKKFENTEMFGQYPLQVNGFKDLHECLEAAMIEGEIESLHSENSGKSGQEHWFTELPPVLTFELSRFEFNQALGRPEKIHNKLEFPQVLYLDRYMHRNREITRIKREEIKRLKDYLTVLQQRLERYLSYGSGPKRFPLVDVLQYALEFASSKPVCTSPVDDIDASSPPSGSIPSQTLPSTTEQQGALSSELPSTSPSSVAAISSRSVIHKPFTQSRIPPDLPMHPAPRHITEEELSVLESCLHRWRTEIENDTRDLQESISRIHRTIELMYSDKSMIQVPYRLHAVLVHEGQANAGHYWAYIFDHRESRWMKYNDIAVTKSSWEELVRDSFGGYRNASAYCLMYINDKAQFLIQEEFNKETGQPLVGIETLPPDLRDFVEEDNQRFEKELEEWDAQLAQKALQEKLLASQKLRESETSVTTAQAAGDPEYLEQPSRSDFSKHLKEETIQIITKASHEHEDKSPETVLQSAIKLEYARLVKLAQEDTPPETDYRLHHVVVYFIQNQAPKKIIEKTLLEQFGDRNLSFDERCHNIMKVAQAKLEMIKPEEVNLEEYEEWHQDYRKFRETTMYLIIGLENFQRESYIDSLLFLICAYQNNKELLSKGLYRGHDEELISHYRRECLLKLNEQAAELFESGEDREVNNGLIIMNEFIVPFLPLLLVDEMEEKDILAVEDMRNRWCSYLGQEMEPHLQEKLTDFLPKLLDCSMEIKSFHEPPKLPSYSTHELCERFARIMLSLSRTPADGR
How it was run: as §1

[5] = target: T4, USP28 (UniProt Q96RU2)
T4 sequence (whole entry): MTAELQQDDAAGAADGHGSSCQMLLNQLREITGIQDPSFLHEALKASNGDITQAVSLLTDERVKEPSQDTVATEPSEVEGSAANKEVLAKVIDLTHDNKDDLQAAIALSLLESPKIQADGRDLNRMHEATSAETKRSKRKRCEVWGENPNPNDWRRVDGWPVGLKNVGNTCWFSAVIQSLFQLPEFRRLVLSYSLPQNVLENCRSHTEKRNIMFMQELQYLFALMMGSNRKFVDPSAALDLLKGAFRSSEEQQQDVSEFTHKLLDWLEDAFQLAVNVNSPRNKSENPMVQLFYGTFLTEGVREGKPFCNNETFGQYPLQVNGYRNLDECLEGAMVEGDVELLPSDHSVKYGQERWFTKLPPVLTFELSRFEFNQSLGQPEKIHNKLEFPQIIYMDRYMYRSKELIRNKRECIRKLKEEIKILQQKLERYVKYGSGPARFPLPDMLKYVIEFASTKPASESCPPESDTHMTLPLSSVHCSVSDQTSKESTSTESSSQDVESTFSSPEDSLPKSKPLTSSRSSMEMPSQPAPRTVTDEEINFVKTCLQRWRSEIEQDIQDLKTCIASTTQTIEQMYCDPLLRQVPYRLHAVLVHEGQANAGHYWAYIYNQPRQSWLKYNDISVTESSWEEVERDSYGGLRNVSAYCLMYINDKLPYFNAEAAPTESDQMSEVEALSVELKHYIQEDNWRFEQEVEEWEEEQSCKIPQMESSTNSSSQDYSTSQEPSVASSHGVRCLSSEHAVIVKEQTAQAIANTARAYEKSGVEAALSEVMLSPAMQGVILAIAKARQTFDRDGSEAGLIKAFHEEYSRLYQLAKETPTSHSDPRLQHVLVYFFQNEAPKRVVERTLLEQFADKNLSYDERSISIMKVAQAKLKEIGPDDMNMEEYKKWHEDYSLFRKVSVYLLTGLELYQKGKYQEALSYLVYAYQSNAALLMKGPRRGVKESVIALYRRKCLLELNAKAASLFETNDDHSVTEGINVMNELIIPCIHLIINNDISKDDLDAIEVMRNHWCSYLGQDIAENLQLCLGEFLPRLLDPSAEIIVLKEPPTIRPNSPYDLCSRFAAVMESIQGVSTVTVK
How it was run: as §1

Measured: log2 ratio of Biotin-Ahx-Ub-VS probe labelling

USP24, sequence (Q9UPU5 whole entry): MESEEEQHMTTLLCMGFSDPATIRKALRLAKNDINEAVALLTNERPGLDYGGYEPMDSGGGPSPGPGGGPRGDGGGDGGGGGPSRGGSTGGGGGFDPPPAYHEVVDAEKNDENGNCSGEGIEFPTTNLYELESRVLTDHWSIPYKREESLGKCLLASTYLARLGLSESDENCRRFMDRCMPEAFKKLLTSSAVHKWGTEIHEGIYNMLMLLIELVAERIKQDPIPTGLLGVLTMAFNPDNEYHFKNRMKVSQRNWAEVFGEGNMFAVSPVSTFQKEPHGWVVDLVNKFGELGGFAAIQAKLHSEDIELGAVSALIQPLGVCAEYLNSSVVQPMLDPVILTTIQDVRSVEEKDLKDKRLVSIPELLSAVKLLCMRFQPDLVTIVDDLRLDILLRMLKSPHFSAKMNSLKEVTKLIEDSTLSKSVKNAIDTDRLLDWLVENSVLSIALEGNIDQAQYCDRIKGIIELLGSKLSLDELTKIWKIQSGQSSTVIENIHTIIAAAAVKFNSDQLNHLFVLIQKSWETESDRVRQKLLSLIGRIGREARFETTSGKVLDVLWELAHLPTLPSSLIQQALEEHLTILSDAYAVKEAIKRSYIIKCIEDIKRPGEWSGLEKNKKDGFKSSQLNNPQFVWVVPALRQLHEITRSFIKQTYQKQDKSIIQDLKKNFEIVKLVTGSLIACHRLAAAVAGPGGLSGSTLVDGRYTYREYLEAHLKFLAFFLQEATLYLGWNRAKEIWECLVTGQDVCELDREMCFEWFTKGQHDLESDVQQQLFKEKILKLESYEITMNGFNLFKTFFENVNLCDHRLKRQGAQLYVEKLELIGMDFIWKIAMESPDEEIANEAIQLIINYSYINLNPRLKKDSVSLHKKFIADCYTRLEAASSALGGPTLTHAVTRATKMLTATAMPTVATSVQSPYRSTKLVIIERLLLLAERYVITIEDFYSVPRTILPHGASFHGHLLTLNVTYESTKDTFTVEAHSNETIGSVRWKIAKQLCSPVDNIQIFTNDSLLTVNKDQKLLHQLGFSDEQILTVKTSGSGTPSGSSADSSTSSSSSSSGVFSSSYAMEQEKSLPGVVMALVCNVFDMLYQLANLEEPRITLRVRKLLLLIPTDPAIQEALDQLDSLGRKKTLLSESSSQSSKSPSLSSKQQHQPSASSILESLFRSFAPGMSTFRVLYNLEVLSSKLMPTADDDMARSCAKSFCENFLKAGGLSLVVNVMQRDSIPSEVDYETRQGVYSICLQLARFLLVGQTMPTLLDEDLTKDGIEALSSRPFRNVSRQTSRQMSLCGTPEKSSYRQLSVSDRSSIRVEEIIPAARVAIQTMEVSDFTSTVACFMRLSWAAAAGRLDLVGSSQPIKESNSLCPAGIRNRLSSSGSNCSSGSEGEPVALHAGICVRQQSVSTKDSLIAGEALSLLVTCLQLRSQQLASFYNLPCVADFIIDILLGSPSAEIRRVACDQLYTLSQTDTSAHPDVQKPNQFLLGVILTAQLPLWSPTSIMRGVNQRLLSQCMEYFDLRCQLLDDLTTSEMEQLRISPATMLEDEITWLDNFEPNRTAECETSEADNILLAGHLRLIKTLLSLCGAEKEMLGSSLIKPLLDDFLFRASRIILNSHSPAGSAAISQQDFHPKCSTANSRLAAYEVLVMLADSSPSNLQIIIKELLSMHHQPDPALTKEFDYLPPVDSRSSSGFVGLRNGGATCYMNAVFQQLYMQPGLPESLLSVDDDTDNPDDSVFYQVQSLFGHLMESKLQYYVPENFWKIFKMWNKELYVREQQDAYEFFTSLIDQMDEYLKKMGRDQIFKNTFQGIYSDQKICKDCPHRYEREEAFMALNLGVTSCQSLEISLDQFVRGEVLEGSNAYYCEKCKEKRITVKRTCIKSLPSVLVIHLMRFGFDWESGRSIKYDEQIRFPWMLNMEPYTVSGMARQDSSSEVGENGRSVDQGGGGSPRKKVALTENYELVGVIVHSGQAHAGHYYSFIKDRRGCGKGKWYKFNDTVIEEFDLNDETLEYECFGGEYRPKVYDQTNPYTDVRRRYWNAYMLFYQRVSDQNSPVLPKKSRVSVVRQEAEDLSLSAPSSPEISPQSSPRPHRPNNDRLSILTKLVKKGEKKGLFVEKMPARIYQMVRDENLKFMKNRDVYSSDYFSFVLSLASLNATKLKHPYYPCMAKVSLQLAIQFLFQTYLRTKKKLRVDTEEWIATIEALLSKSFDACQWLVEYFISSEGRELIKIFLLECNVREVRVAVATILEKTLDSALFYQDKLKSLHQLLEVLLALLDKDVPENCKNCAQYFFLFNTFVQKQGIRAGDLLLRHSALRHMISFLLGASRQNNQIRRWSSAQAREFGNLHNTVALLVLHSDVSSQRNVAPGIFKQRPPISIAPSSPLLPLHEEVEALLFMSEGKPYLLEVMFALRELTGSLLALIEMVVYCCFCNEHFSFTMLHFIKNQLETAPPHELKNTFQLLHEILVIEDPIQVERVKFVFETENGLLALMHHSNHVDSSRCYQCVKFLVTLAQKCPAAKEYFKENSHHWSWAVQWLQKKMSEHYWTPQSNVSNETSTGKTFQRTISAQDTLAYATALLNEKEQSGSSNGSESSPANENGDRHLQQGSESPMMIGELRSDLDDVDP

Cc1cccc(C)c1NC(=O)CCl
inactive: [1] -0.0774 | [2] 0.0867 | [3] -0.266 | [4] -0.436 | [5] -0.794
